# Assay outcomes (PubChem)
# RecA splice inh: Mtb RecA intein splicing inhibitors, primary screen, biochemical, fluorescence, HTS | Protein RecA (Mycobacterium tuberculosis (strain ATCC 25618 / H37Rv)), P9WHJ3 | cell-free RecA intein splicing | inhibition, % (concentration not given with the values) | 290,000 compounds, 0.75% hits | AID 2221, 2009; in the data active = inhibition above about 30%;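 also: 0% = vehicle wells and 100% = reference inhibitor control wells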
# Target sequence (P9WHJ3 whole entry, looked up, canonical isoform): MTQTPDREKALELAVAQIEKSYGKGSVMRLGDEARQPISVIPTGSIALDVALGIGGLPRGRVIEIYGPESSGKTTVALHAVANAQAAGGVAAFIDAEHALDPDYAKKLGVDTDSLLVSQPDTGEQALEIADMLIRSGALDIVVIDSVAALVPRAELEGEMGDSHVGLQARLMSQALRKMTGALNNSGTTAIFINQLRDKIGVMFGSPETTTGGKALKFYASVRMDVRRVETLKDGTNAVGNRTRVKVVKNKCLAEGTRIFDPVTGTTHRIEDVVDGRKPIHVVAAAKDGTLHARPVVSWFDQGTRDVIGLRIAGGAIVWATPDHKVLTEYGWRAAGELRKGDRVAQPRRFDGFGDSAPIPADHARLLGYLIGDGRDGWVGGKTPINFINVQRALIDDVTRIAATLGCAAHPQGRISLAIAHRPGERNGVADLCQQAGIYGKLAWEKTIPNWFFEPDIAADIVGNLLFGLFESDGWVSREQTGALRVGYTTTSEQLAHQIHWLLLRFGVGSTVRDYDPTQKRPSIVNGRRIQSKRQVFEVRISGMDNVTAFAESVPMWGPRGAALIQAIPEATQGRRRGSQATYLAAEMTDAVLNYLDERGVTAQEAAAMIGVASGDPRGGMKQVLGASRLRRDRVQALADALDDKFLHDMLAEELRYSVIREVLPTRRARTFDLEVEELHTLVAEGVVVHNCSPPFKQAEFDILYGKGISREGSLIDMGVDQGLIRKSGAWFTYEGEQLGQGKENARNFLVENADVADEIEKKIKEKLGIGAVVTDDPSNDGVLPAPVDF
# Mtb hypoxia rep: PubChem AID 1159583; M. tuberculosis hypoxia-regulated fluorescent reporter, fluorescence; fluorescence inhibition, % (concentration not given with the values); 300,000 compounds, 0.1% hits; in the data active = fluorescence inhibition mostly above about 23%, no sharp cut-off; inactive = mostly below about 17%
# Mtb bLac sens: beta-lactam sensitization of Mtb H37Rv, H37Rv; M. tuberculosis H37Rv growth with meropenem, percent inhibition; inhibition, % at 25 µM; 330,000 compounds, 0.27% hits; call rule not given here;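 also: growth measured after seven days incubation then overnight dye step; 0% = bacteria only wells and 100% = bacteria with antibiotic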
# PfHsp40 rescue: rescue of yeast from PfHsp40 toxicity, primary screen, S. cerevisiae, ATP luminescence; S. cerevisiae expressing PfHsp40, growth rescue; growth rescue, % at 12.5 µM; 340,000 compounds, 0.68% hits; AID 504582, 2011; in the data active = growth rescue above about 28%, passing the limit was not always enough;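 also: yeast W303a lacking pdr1 and pdr3 grown in galactose medium; growth measured after three days at 30 °C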
# CCHFV vOTU inh: CCHFV vOTU protease inhibitors, primary screen, biochemical, Pep-AMC substrate, fluorescence; inhibition, % at 11.5 µM; Crimean-Congo hemorrhagic fever virus L polyprotein viral ovarian tumor (vOTU) protease …; 370,000 compounds, 0.55% hits; AID 651958, 2012; in the data active = inhibition above about 30%; also: 0% = vehicle wells with enzyme and 100% = no enzyme wells
# Active calls of the source: *; · = no result shown. This is a sample that favours compounds with a hit; in the whole collection about 1.7% have one here.
SMILES,RecA splice inh,Mtb hypoxia rep,Mtb bLac sens,PfHsp40 rescue,CCHFV vOTU inh
Nc1nonc1-n1nnc(C(=O)NN=Cc2cccs2)c1CSc1ccccc1,·,-12,·,·,·
Nc1ccc(S(=O)(=O)Nc2nc3ccccc3o2)cc1,-1,75*,52,0,1
Cc1ccc(NC(=O)CSCC(=O)N2CCN(c3cccc(C(F)(F)F)c3)CC2)cc1,0,5,1,41*,12
O=[N+]([O-])c1ccccc1-c1cc(-c2cc(Cl)ccc2O)n[nH]1,11,12,-5,145*,11
CN1CCN(C2CCN(c3ccc(Nc4nnc(Cl)c(Nc5ccccc5S(C)(=O)=O)n4)c(OC(CF)CF)c3)CC2)CC1,·,2,2,329*,-2
O=C(NCc1ccncc1)C(=O)NN=Cc1ccccn1,·,6,·,·,·
COC(=O)NN=Cc1cn(Cc2c(Cl)cccc2Cl)c2ccccc12,·,-5,·,·,·
CN(C)C=CC(=O)Oc1ccc(Cl)cc1Cl,·,2,·,·,·
COc1ccc(CCNC(=O)c2cc3c(=O)n4ccccc4nc3n(Cc3ccco3)c2=N)cc1OC,-8,39*,9,4,-10
Cc1ccc(-c2cc(C(F)F)nc(S(C)(=O)=O)n2)cc1,46*,13,99,0,13
CCCC(=NNC(=O)c1ccccc1Cl)c1ccccc1,·,13,·,·,·
O=C(NC1CC=CCC(CC(=O)N(CCO)Cc2ccccc2)C(=O)NCC(c2ccccc2)OC1=O)OCC1c2ccccc2-c2ccccc21 (stereo unspecified),·,7,·,·,·
O=c1nc2s/c(=C\c3ccc(-c4ccccc4[N+](=O)[O-])o3)c(=O)n2nc1-c1ccccc1,64*,·,·,0,-2
COc1ccc(C(=O)CC(=O)C(=O)Nc2ccccc2)cc1,1,-3,6,57*,11
COc1ccc(N/N=C(\C#N)C(=N)N2CCCCC2)cc1,2,·,36,-1,-2
O=C(NCc1ccccc1)c1ccc2nccnc2c1,0,12,0,31*,-3
COc1cc(OC)c(OC)cc1C=Nn1c(-c2n[nH]c3c2CCC3)n[nH]c1=S,·,8,·,·,·
Cc1ccc(NC(=O)CSc2nsc(SCC(=O)Nc3ccc(C)cc3C)c2C#N)c(C)c1,3,·,-1,55*,-7
CCCNC(=O)c1ccc2nc(-c3ccccc3)c(-c3ccccc3)nc2c1,0,14,63,-1,2
CC(C)c1c(O)ccc2c1CC[C@H]1C(C)(C)CCC[C@]21C,·,·,·,112*,12
COC(=O)C1=C(c2ccc(OCc3ccccc3)cc2)CC2CCC1N2C(=O)NCc1ccccc1 (stereo unspecified),·,2,·,·,·
COc1cc(C(=O)NS(=O)(=O)c2ccccc2C)ccc1Cc1cn(C)c2ccc(NC(=O)OC3CCCC3)cc12,38*,·,4,·,·
Cc1ccc(/C=N/Nc2ccc(C(=O)O)cc2)s1,-5,·,0,123*,5
CN(C)S(=O)(=O)Oc1cccc(C(=O)Nc2ccc(Cl)cc2)c1,6,10,-7,353*,-5
CC(=O)Nc1ccc(S(=O)(=O)N(C)CC(=O)NN=Cc2cccc(O)c2)cc1,·,4,·,·,·
SMILES,RecA splice inh,Mtb hypoxia rep,Mtb bLac sens,PfHsp40 rescue,CCHFV vOTU inh
CC(Cc1ccccc1)=NNC(=O)c1ccccn1,·,5,·,·,·
Nc1[nH]c(=O)ncc1F,0,7,3,370*,-6
COc1cc2c(cc1/C=C/[N+](=O)[O-])OCO2,2,1,·,242*,-6
N/C(=N\OC(=O)c1ccc(Cl)cc1)c1ccn[nH]1,-1,7,-11,34*,1
O=C(CSc1nccn(-c2cccc(F)c2)c1=O)Nc1ccc(Cl)cc1F,·,1,-5,173*,-8
O=C(/C=C/c1ccc(Cl)cc1)N1CCN(c2c(Cl)cccc2[N+](=O)[O-])CC1,4,-1,83,3,1
C[C@@H]1CN([C@H](C)CO)S(=O)(=O)c2ccc(Br)cc2O[C@@H]1CN(C)C(=O)NC1CCCC1,·,·,·,·,-1
O=C1C=CC(=O)N1c1ccc2ccccc2c1,·,18,·,766*,-5
CCOC(=O)C1=CN(Cc2cccc(Br)c2)S(=O)(=O)N(C)C1C (stereo unspecified),·,1,·,40*,3
Cn1cnc([N+](=O)[O-])c1S(=O)(=O)Oc1ccccc1,·,·,·,2,8
CCOC(=O)c1ccccc1OCc1cc(C=Nn2cnnc2)ccc1OC,·,-5,·,·,·
COc1ccc(S(=O)(=O)N(C)CC2Oc3ccc(NS(=O)(=O)c4ccc(F)cc4)cc3C(=O)N(C(C)CO)CC2C)cc1 (stereo unspecified),·,5,·,·,·
Cc1cccc(C)c1N=Nc1c(C)cc(O)cc1C,23,13,54,782*,16
CCN(CC)c1ccc2nc3ccccc3[n+](CC)c2c1,·,·,99,-1,·
COc1ccc(-c2cc(C(=O)NNC(=S)NC(=O)c3c(-c4ccccc4)noc3C)[nH]n2)cc1,4,3,-3,287*,1
CCN1C(=O)N[C@@H](c2ccccc2)[C@@H](C(=O)OC)[C@H]1C,-2,·,-8,33*,-11
CCN(CC)S(=O)(=O)c1cccc(C(=O)NCC(c2ccccc2)N(C)C)c1 (stereo unspecified),-3,15,0,97*,-1
CCOC(=O)[C@]12CCCC=C1N(Cc1ccc(Cl)cc1Cl)C(=O)[C@H](CC(=O)NCCCCc1ccccc1)C2,·,·,·,·,20
NC(=NN=Cc1ccc(O)cc1)c1nonc1N,·,5,·,·,·
CCCC(C)=NNC(=O)c1ccccc1O,·,7,·,·,·
CC(=NNC(=O)C1CC1c1ccccc1)c1cccc([N+](=O)[O-])c1 (stereo unspecified),·,16,·,·,·
Cc1cc(O)c(C(C)C)cc1NC(=O)Nc1ccc([N+](=O)[O-])cc1,·,8,·,1,-2
COc1nc(C)ccc1-c1noc(-c2cccnc2)n1,0,18,1,2,-15
COc1ccc(C=NNC(=O)CON=C(C)c2cccs2)cc1,·,0,·,·,·
O=C(Oc1cc2oc(=O)cc(-c3ccccc3)c2cc1Cl)C1CCCCC1,-47,·,-18,68*,1
CCC(C)c1ccc(O)c(NC(=S)NC(=O)c2cccnc2)c1 (stereo unspecified),0,-8,97,54*,-3
CC(C)CNC(=O)c1c(N)n(Cc2ccc3c(c2)OCO3)c2nc3ccccc3nc12,55*,2,-1,0,-10
O=C(COc1ccccc1)Nc1ccncc1,-1,-3,5,44*,6
CC(=NNC(=O)Cc1ccc([N+](=O)[O-])cc1)c1cccnc1,·,2,·,·,·
